An excerpt weighted towards active compounds, which were near 19% of everything screened.
SARS PLP yeast: inhibitors of SARS-CoV papain-like protease in yeast; S. cerevisiae expressing SARS-CoV PLpro, growth rescue; Potency, µM (highest dose often 32.9 µM), inactives show at the highest dose activity, positive = growth rescue, usual class: activators; hit rate 0.19% among 330,000; AID 485353; calls by dose curve; also: potency is read from the fitted curve at half-maximal effect; 0% is about no effect; nearly all actives have a fitted effect of over 55% in size
AMA1 RON2 block: AMA1-RON2 (P. falciparum) interaction inhibition; Potency, µM (series often up to 58.2 µM), without a hit: top-dose activity change, negative = inhibition, hits mostly inhibitors; hit rate 0.2% among 360,000; AID 720542; AlphaScreen AMA1-biotinylated RON2 peptide binding;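 also: potency is read from the fitted curve at half-maximal effect; 0% = vehicle wells and -100% = peptide control; nearly all actives have a fitted effect of over 45% in size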
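AMA1 (3D7) with his tag at 25 nM final met compounds first, then biotinylated RON2 peptide at 25 nM; detection used donor plus acceptor beads, 10 µg/mL apiece, read by AlphaScreen after 30 min at room temperature.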
Shiga toxin inh: blocks Shiga toxin action in Vero cells. Vero cells, Shiga toxin protein synthesis inhibition reporter. inhibition, % at 38.7 µM. hit rate 9.2% among 290,000. AID 2315; in the data active = inhibition mostly above about 28%, no sharp cut-off; inactive = mostly below about 43%; also: 0% is about no effect
Pf growth 96h: P. falciparum growth inhibition at 96 hours | hit rate 6.9% among 320,000 | AID 504834 | Potency, µM (doses to about 28.7 µM), for inactives: at the highest dose activity change, negative = inhibition, hits mostly inhibitors | P. falciparum luciferase reporter growth, 96 h; also: potency is read from the fitted curve at half-maximal effect; % is scaled to controls: 0 for no effect and ±100 for the full control effect
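Luminescence readout: decreased luciferase signal marks inhibited growth of reporter-expressing P. falciparum in infected red cells (2% hematocrit, 0.05% parasitemia final), exposed to compound two generations (96 h, 37 C, 5% CO2).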
Pf growth 48h: inhibits P. falciparum growth in the first generation, 48 h; P. falciparum luciferase growth in erythrocytes, 48 h; Potency, µM (titrated, usually from 28.7 µM), without a hit: top-dose activity change, negative = inhibition, usual class: inhibitors; hit rate 5.9% among 310,000; also: potency is read from the fitted curve at half-maximal effect; % is scaled to controls: 0 for no effect and ±100 for the full control effect
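Firefly luciferase activity from engineered P. falciparum reports growth; inhibitors lower the luminescent signal. Cultures contained 2% hematocrit erythrocytes at 0.1% final parasitemia.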
Cycloheximide cs: counter-screen for Shiga toxin inhibitors: cycloheximide protein synthesis inhibition. cell reporter, cycloheximide protein synthesis inhibition counterscreen. max response, %. hit rate 12% among 300,000. AID 2314; in the data active = max response mostly above about 13%, no sharp cut-off; inactive = mostly below about 14%; also: read at 38.3 µM for the half of the compounds with a filed dose; 0% is about no effect
Active calls of the source: *; ? = inconclusive; . = not tested or not shown. Unless noted, calls follow the shape of the dose curve; as a rule, active = well fitted curve in the direction sought with a large enough effect; inconclusive = small, poorly fitted or top-dose-only effect, or another doubt; inactive = no such curve, though single readings can be large; an effect the other way counts as inactive or inconclusive.

SMILES	SARS PLP yeast	AMA1 RON2 block	Shiga toxin inh	Pf growth 96h	Pf growth 48h	Cycloheximide cs
COc1ccc(S(=O)(=O)N2CCC3(CC2)OCCN3S(=O)(=O)c2cccs2)cc1OC	-4%	-2%	.	9.3µM*	?	.
c1ccc2[nH]c(CCCCc3nc4ccccc4[nH]3)nc2c1	-4%	18%	12	23%	?	4
O=C(NCC(c1ccco1)N1CCN(c2ccccc2)CC1)OCc1ccccc1 (stereo unspecified)	-1%	-1%	18	4.1µM*	?	11
[O-]/C(=C(\C(=S)Nc1cccc2ccccc12)[n+]1ccccc1)c1ccc(Cl)s1	17%	-29%	11	?	?	0
O=S(=O)(Nc1ccc(C(O)(C(F)(F)F)C(F)(F)F)cc1)c1cccc2ccccc12	.	2%	.	.	.	.
CCOC(=O)C1=C(N)Oc2ccc(Br)cc2C1C(C#N)C(=O)OCC (stereo unspecified)	.	.	-4	.	.	-3
CCN1C(=NCCc2ccccn2)N[C@@H](c2cccc(F)c2)C(C(=O)OC)=C1C	-6%	7%	30	?	2%	-2
COc1cccc(C2C(C(=O)c3cccs3)=C(O)C(=O)N2CCN2CCOCC2)c1OC (stereo unspecified)	-1%	0%	-2	?	-8%	-3
CN1CCN(/N=C/c2ccc(Cl)c(Cl)c2)CC1	-26%	-15%	84*	162%	134%	38*
Clc1ncccc1-c1nc2ccccc2s1	2%	9%	106*	161%	111%	34*
O=C(CSc1nc2ccccc2s1)N/N=C/c1ccc(C(=O)O)cc1	0%	1%	32	-6%	17%	25
O=C(Nc1ccc2oc(-c3ccccc3)nc2c1)c1ccco1	-50%	2%	78*	?	68%	94*
COc1ccc(-c2cc3nc(NCCN4CCCC4)n(C)c(=O)c3s2)cc1OC	.	-1%	.	.	.	.
O=C(N1CCOCC1)N1CCN(CC(O)COc2ccc3ccccc3c2)CC1 (stereo unspecified)	2%	-3%	-16	-8%	3%	-1
COc1cc(-c2nc3ccccc3s2)ccc1O	-24%	-13%	80*	.	123%	45*
O=C1COc2ccc(C(=O)COC(=O)c3nc(Cl)ccc3Cl)cc2N1	-3%	4%	.	72%	8%	.
O=C(N/N=C/c1ccccc1Cl)c1cccc(F)c1	-7%	12%	97*	74%	123%	78*
O=C(N/N=C/c1ccc(OCC(=O)N2CCCC2)cc1)C(=O)NC1CC1	?	-2%	-5	3%	15%	-2
Clc1ccc(/C=C/c2ncc[nH]2)c(Cl)c1	-7%	-10%	65*	?	?	46*
Cc1cc(C)cc(N=c2c([N+](=O)[O-])nn(-c3ccc4c(c3)OCCO4)n2O)c1	-1%	?	18	39%	49%	17*
CCOc1ccccc1N(CC(=O)Nc1cccnc1)S(=O)(=O)c1ccc(C)cc1	0%	4%	160*	38%	?	50*
CSc1ccccc1OCc1cc(C(=O)NC2CCOC(C)(C)C2)no1 (stereo unspecified)	-6%	9%	97*	?	-30%	22*
Cc1ccc(S(=O)(=O)N2CC(O)C[C@H]2C(=O)OCC(=O)N2CCN(c3ccc(F)cc3)CC2)cc1C (stereo partly specified)	.	-12%	.	.	.	.
CCn1cc(C(=O)Nc2ccccc2C(=O)OC)cn1	.	5%	.	.	.	.
Cc1cc(C(=O)C(C)OC(=O)c2ccc(NC(=O)CC#N)cc2)c(C)n1-c1ccccc1 (stereo unspecified)	7%	-21%	.	8.3µM*	13µM*	.
CCOC(=O)CSc1nc2c(sc(=S)n2-c2ccccc2OC)c(=O)n1-c1ccccc1OC	1%	-5%	-8	11%	12µM*	-1
CC(=O)c1cccc(N(CC(=O)Nc2ccc(F)cc2)S(C)(=O)=O)c1	2%	1%	41*	41%	32%	11*
CCN(CC)C(=O)C(=O)Nc1ccc(OCc2ccccc2)cc1	-1%	8%	23	?	9%	14*
CC(/C=C/c1ccc2c(c1)OCO2)=N\NC(=O)c1ccccc1	-7%	58%	152*	-15%	26%	41*
Cc1cc(C)cc(NC(=O)c2cc(S(=O)(=O)NCc3ccco3)ccc2F)c1	1%	-9%	46	4%	21%	15*

High-throughput results (PubChem BioAssay)
